Reference: the supplement of paper PMC6555819

Legend:
Test in all cases: PBM binding z-score (relative to random genomic background probes); higher = stronger binding; sequences stand for … in GC…GCGATTGACAGCGTAGAATGAAGG
[1] = test system: FXR:RXRa (NR concentration 270 nM, RXRa partner concentration 90 nM)
Procedure, shortened: (§1)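 Regression normalization was applied to scanned fluorescence from custom Agilent 4×180K protein-binding microarrays. Before scanning, arrays were incubated 1 h with ligand-free nuclear receptor dimers, and binding was detected with antibodies against each partner (one per run). Binding z-scores use the random background probes as reference.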

[2] = test system: LXRa:RXRa (NR concentration 270 nM, RXRa partner concentration 90 nM)
Procedure, shortened: as §1

[3] = test system: LXRa homodimer (NR concentration 270 nM)
Procedure, shortened: as §1

[4] = test system: LXRb:RXRa (NR concentration 270 nM, RXRa partner concentration 90 nM)
Procedure, shortened: as §1

[5] = test system: LXRb homodimer (NR concentration 270 nM)
Procedure, shortened: as §1

[6] = test system: PPARa:RXRa (NR concentration 270 nM, RXRa partner concentration 90 nM)
Procedure, shortened: as §1

[7] = test system: PPARg:RXRa (NR concentration 180 nM, RXRa partner concentration 90 nM)
Procedure, shortened: as §1

[8] = test system: PPARg:RXRa 270nM:90nM, anti-RXR (NR concentration 270 nM, RXRa partner concentration 90 nM)
Procedure, shortened: as §1

[9] = test system: PPARg:RXRa 30nM:10nM, anti-RXR (NR concentration 30 nM, RXRa partner concentration 10 nM)
Procedure, shortened: as §1

[10] = test system: PPARg:RXRa 90nM:30nM, anti-RXR (NR concentration 90 nM, RXRa partner concentration 30 nM)
Procedure, shortened: as §1

Row | Sequence | PBM binding z-score [1] | PBM binding z-score [2] | PBM binding z-score [3] | PBM binding z-score [4] | PBM binding z-score [5] | PBM binding z-score [6] | PBM binding z-score [7] | PBM binding z-score [8] | PBM binding z-score [9] | PBM binding z-score [10]
1 | CAATCTAGGTCAAGGTCAAAGTCGGTTTGTGCCA | 6.74 | 5.74 | 4.27 | 4.52 | 1.81 | 6.18 | 9.73 | 8.06 | 6.64 | 8.19
2 | TATACAGGGTCAAAGGCCAGAGTTCGAATGTCGA | 7.08 | 6.38 | 3.94 | 4.81 | 2.5 | 6.15 | 8.48 | 7.27 | 5.54 | 7.17
3 | TGTCAAAGTTCAAAGGTAACGTAAGTATCCACAC | 6.82 | 6.64 | 4.55 | 4.83 | 2.02 | 5.9 | 8.46 | 7.64 | 5.11 | 7.32
4 | ATGGAAAGGTCGAGGTGAGTATAGAGAAAGGGAA | 4.15 | 3.47 | 0.547 | 2.81 | 0.956 | 4.69 | 3.21 | 4.02 | 1.44 | 2.83
5 | ATACCAAGGTAATCGTGAGGTCGTTGATACTAAC | 1.31 | 1.48 | 0.673 | 1.29 | 0.295 | 1.38 | 0.484 | 0.308 | -0.0613 | 0.22
6 | TCTTGTAGATCCGCAGGTTAAGAAAGCTGGCCAA | 0.144 | 0.322 | -0.25 | 0.303 | -0.333 | 0.634 | -0.592 | 1.34 | 2.55 | 1.87
7 | CCTTACGGGTCAAGTTTATAGCACGGGTGGTACG | 6.15 | 4.11 | 0.444 | 3.48 | 0.604 | 5.14 | 4.2 | 4.22 | 1.91 | 3.06
8 | CAGCCTAGGTCAGGGCCAGTAAAGGAGGAACGTT | 1.69 | 0.93 | -0.563 | 0.471 | -1.1 | 2.26 | 0.751 | 0.991 | -0.53 | 0.142
9 | TAGCCTAGGTCATTCACGGGCCAGTATAGAAAGC | 4.64 | 3.74 | 0.702 | 2.48 | 0.779 | 3.36 | 2.05 | 2.19 | 0.448 | 1.74
10 | TCGAGTAGGTTACAAATGGGGCATTCAGCTTTCT | 0.181 | 1.08 | -0.216 | 1.01 | -0.699 | 1.25 | 0.565 | 1.21 | 1.43 | 1.04
11 | TCTGGTAGATCAAGCAGGTTAAGAAAGCCTGAGT | -0.292 | -0.109 | -0.642 | 0.00998 | -1.25 | 0.171 | -0.556 | 0.81 | 2.17 | 1.5
12 | TCTATTAGTTGAAGGGCAGCCGACGAGTCCGTTT | 0.906 | 0.864 | 0.0935 | 0.623 | 0.323 | 0.856 | -0.213 | 1.78 | 3.64 | 2.81
13 | GCATAGAGGTAATACAAGGTGAAAGTCCGATTGT | 1.25 | 3.39 | -0.00697 | 1.1 | -0.79 | 1.51 | 0.691 | 0.857 | 0.448 | 0.729
14 | CCTACTGGGCCACGAAAGGTCATTGAGTCAGTGA | 3.83 | 5.32 | 5.25 | 4.4 | 0.561 | 4.87 | 5.06 | 5.06 | 2.55 | 4.22
15 | AGAATGAGGTTGCCAAAGATCAGGGAAACGCTTG | 0.0162 | 0.364 | -0.555 | 0.0727 | -0.656 | 0.857 | 0.786 | 0.932 | 0.289 | 0.435
16 | TCTAGTTGGTCACGGAGGTCACACAGGACGGGTA | 3.66 | 3.54 | 2.46 | 3.05 | 0.75 | 3.83 | 3.74 | 3.76 | 3.51 | 3.91
17 | CGTCCAAGGTCATAGCAGGTCAGTGAAGACAGAT | 7.63 | 7.02 | 3.65 | 5.58 | 0.842 | 5.85 | 5.23 | 5.24 | 2.03 | 4.17
18 | CAACCAAGGTGAACAAGGTCGTTGATTACTATTC | 1.58 | 1.48 | 0.275 | 2.09 | -0.212 | 2.67 | 1.33 | 1.41 | 0.118 | 0.789
19 | CAAACTAGGTCACCGGAAGGTCGAAGTCCGCATG | 4.63 | 4.34 | 1.21 | 3.06 | 0.673 | 5.6 | 9.2 | 7.5 | 5.41 | 7.33
20 | GCTGCTAGGTCAACTGATGGTCGGCTAAAGCTCG | 3.88 | 3.08 | 0.00529 | 1.89 | -0.133 | 3.7 | 2.39 | 3.16 | 0.547 | 1.99
21 | ATCTCTAGATAACAAGTTCAGTGAAAGAGAGGAC | 0.459 | 0.495 | 0.398 | 0.384 | 0.4 | 0.365 | 0.657 | 0.541 | 0.363 | 0.315
22 | CCAACTAGGTCAAGGTCAAAGTCGGTTTGTGCCA | 6.64 | 5.56 | 4.61 | 4.73 | 1.43 | 6.14 | 9.18 | 7.58 | 5.13 | 7.56
23 | AGAATGAGGTAACCAAAGATCAGGGAAACGCTTG | -0.0845 | 3.81 | -0.311 | 0.439 | -0.22 | 1.21 | 1.15 | 0.888 | 0.575 | 0.541
